In PubChem BioAssay (NCI):
The panel holds about 79,000 compounds, 15% with a hit somewhere; the sample as a whole holds those more often. Calls of active or inactive are those of the source. Cut-off read from the data, not from the text of the source: active = growth inhibition above about 70%; inactive = the rest.

Columns and labels:
[1] = NCI Yeast Anticancer Drug Screen. Data for the wt2 strain (AID 169); details: S. cerevisiae wt2 strain growth inhibition, stronger effect = higher value
In short: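 Growth of compound-treated yeast is measured and expressed as inhibition relative to vehicle-only controls.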

[2] = NCI Yeast Anticancer Drug Screen. Data for the mlh1 strain (AID 171);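 note: 0% = growth of vehicle-treated control cultures of the same strain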; details: S. cerevisiae mlh1 strain growth inhibition, stronger effect = higher value
In short: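 Test agents were incubated with yeast bearing a defined DNA damage repair or cell cycle control alteration; values are growth inhibition normalised to vehicle-treated cultures.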

[3] = NCI Yeast Anticancer Drug Screen. Data for the sgs1 strain (AID 173);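 note: 0% = growth of vehicle-only control cultures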; details: S. cerevisiae sgs1 mutant, stronger effect = higher value
In short: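 Strain with an altered DNA repair or cell cycle pathway exposed to compound. Growth then measured. Value = inhibition versus vehicle control.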

[4] = NCI Yeast Anticancer Drug Screen. Data for the mlh1 rad18 strain (AID 175); details: S. cerevisiae mlh1 rad18 strain growth inhibition, stronger effect = higher value
In short: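 A repair-deficient yeast strain is exposed to test compound, and growth is scored relative to vehicle-treated controls.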

[5] = NCI Yeast Anticancer Drug Screen. Data for the rad18 strain (AID 177); details: S. cerevisiae rad18 mutant growth inhibition, stronger effect = higher value
In short: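 DNA-repair-defective yeast; compound treatment; growth inhibition scored against vehicle.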

[6] = NCI Yeast Anticancer Drug Screen. Data for the rad52 strain (AID 147);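 note: 0% = growth of vehicle-treated control cultures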; details: S. cerevisiae rad52 mutant growth inhibition, stronger effect = higher value
In short: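 Growth of repair-deficient yeast cells was compared between compound-treated and vehicle-treated cultures to give percent inhibition.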

[7] = NCI Yeast Anticancer Drug Screen. Data for the wt1 strain (AID 149);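 note: 0% = growth of vehicle-treated wt1 cultures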; details: S. cerevisiae wt1 strain (SPY 50644) growth inhibition, stronger effect = higher value
In short: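 Each compound is tested on wt1 yeast and the loss of growth versus vehicle gives the inhibition value.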

[8] = NCI Yeast Anticancer Drug Screen. Data for the rad50EPP+ strain (AID 151);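 note: 0% = growth of vehicle-treated control cultures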; details: S. cerevisiae rad50 mutant strain, stronger effect = higher value
In short: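 Measured: growth inhibition of rad50EPP+ yeast. Reference: vehicle-treated controls. Screen uses strains with defined genetic alterations in DNA damage repair or cell cycle control.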

[9] = NCI Yeast Anticancer Drug Screen. Data for the mgt1 strain (AID 153); details: S. cerevisiae mgt1 mutant growth inhibition, stronger effect = higher value
In short: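 Compounds were applied to mgt1 mutant yeast, and growth was then compared against vehicle-treated control cultures to give percent inhibition.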

[10] = NCI Yeast Anticancer Drug Screen. Data for the rad50 strain (AID 155);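 note: 0% = growth of vehicle-only cultures of the same strain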; details: S. cerevisiae rad50 strain growth inhibition, stronger effect = higher value
In short: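 Vehicle-treated cultures provide the reference for the growth inhibition reported for compound-exposed, repair-deficient yeast.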

[11] = NCI Yeast Anticancer Drug Screen. Data for the mec2-1 strain (AID 157); details: S. cerevisiae mec2-1 strain, stronger effect = higher value
In short: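 Compounds were applied to mec2-1 yeast cells. Their growth was then compared with that of vehicle-treated cultures to give growth inhibition.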

[12] = NCI Yeast Anticancer Drug Screen. Data for the rad14 strain (AID 159);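 note: 0% = growth of vehicle-treated control cultures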; details: S. cerevisiae rad14 strain growth inhibition, stronger effect = higher value
In short: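 Inhibition of growth is reported for a repair-deficient yeast mutant following compound treatment, calculated relative to cultures that received vehicle.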

[13] = NCI Yeast Anticancer Drug Screen. Data for the sgs1 mgt1 strain (AID 161);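 note: 0% = growth of cultures given vehicle only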; details: S. cerevisiae sgs1 mgt1 strain, stronger effect = higher value
In short: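 Growth of a repair-deficient yeast mutant was monitored after compound treatment and expressed as inhibition relative to vehicle-treated cultures.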

[14] = NCI Yeast Anticancer Drug Screen. Data for the CLN2oe strain (AID 163);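 note: 0% = growth of vehicle-only control cultures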; details: S. cerevisiae CLN2oe strain, stronger effect = higher value
In short: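 Cells of an engineered yeast line with disturbed cell-cycle regulation are treated with compound. Inhibition of growth is then calculated relative to the vehicle-treated reference.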

[15] = NCI Yeast Anticancer Drug Screen. Data for the cln2 rad14 strain (AID 165);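 note: 0% = growth equal to vehicle treated cultures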; details: S. cerevisiae cln2 rad14 strain, stronger effect = higher value
In short: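 Strain: cln2 rad14 yeast, altered in cell cycle control and DNA damage repair. Read-out: growth inhibition vs vehicle.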

[16] = NCI Yeast Anticancer Drug Screen. Data for the bub3 strain (AID 167); details: S. cerevisiae bub3 mutant strain, stronger effect = higher value
In short: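 Mutant yeast screening strain plus compound; vehicle-treated cultures serve as the 0% inhibition reference.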

[17] = at 5.0 µM (retest, dose inferred, filed as 0.5)
[18] = at 50.0 µM (retest, dose inferred, filed as 5.0)

Measured: growth inhibition

CC(CC/C(=N/O)c1ccccc1)(CC/C(=N\O)c1ccccc1)[N+](=O)[O-] (centres undefined)
active: [4]; at 50.0 µM 96.8% | [5]; at 100.0 µM 84%
inactive: [1]; at 1.2 µM -10% | [1]; at 3.7 µM -11% | [1]; at 11.0 µM -16% | [1]; at 33.0 µM -10% | [1]; at 100.0 µM 20% | [2]; at 1.2 µM -4% | [2]; at 3.7 µM -3% | [2]; at 11.0 µM -7% | [2]; at 33.0 µM -6% | [2]; at 100.0 µM 32% | [3]; at 1.2 µM -13% | [3]; at 3.7 µM 0% | [3]; at 11.0 µM -11% | [3]; at 33.0 µM -11% | [3]; at 100.0 µM 55% | [4]; [17] 5% | [4]; [18] 46% | [5]; at 1.2 µM 0% | [5]; at 3.7 µM -4% | [5]; at 11.0 µM -6% | [5]; at 33.0 µM 0%

O=[N+]([O-])c1cc[n+]([O-])c(Cl)c1
inactive: [6]; at 1.2 µM 1% | [6]; at 3.7 µM 12% | [6]; at 11.0 µM 10% | [7]; at 1.2 µM -17% | [7]; at 3.7 µM -26% | [7]; at 11.0 µM -19% | [8]; at 1.2 µM 8% | [8]; at 3.7 µM 14% | [8]; at 11.0 µM 44% | [9]; at 1.2 µM 12% | [9]; at 3.7 µM -4% | [9]; at 11.0 µM 24% | [10]; at 1.2 µM 1% | [10]; at 3.7 µM 9% | [10]; [17] 9% | [10]; at 11.0 µM 28% | [11]; at 1.2 µM 5% | [11]; at 3.7 µM 15% | [11]; [17] -3% | [11]; at 11.0 µM 26% | [12]; at 1.2 µM 1% | [12]; at 3.7 µM 5% | [12]; at 11.0 µM 19% | [13]; [17] 1% | [14]; at 1.2 µM -6% | [14]; at 3.7 µM -4% | [14]; at 11.0 µM 12% | [15]; [17] 10% | [16]; at 1.2 µM -16% | [16]; at 3.7 µM -16% | [16]; [17] 5% | [16]; at 11.0 µM -8% | [1]; at 1.2 µM -55% | [1]; at 3.7 µM -50% | [1]; at 11.0 µM -42% | [2]; at 1.2 µM -11% | [2]; at 3.7 µM 16% | [2]; at 11.0 µM 30% | [3]; at 1.2 µM 8% | [3]; at 3.7 µM 10% | [3]; at 11.0 µM 34% | [4]; [17] 1% | [5]; at 1.2 µM -25% | [5]; at 3.7 µM -21% | [5]; at 11.0 µM -5%
active: [6]; at 33.0 µM 82% | [6]; at 100.0 µM 98% | [7]; at 33.0 µM 100% | [7]; at 100.0 µM 99% | [8]; at 33.0 µM 94% | [8]; at 100.0 µM 98% | [9]; at 33.0 µM 99% | [9]; at 100.0 µM 99% | [10]; at 33.0 µM 100% | [10]; [18] 99% | [10]; at 50.0 µM 99.5% | [10]; at 100.0 µM 100% | [11]; at 33.0 µM 100% | [11]; [18] 99% | [11]; at 50.0 µM 99.7% | [11]; at 100.0 µM 99% | [12]; at 33.0 µM 97% | [12]; at 100.0 µM 100% | [13]; [18] 99% | [13]; at 50.0 µM 99.8% | [14]; at 33.0 µM 79% | [14]; at 100.0 µM 99% | [15]; [18] 98% | [15]; at 50.0 µM 99% | [16]; at 33.0 µM 98% | [16]; [18] 99% | [16]; at 50.0 µM 99.5% | [16]; at 100.0 µM 99% | [1]; at 33.0 µM 99% | [1]; at 100.0 µM 99% | [2]; at 33.0 µM 98% | [2]; at 100.0 µM 99% | [3]; at 33.0 µM 100% | [3]; at 100.0 µM 100% | [4]; [18] 99% | [4]; at 50.0 µM 99.5% | [5]; at 33.0 µM 98% | [5]; at 100.0 µM 99%

O=C1C=C(NCCc2cc(Br)c(O)c(Br)c2)C(=O)c2ncccc21
active: [6]; at 33.0 µM 89% | [6]; at 100.0 µM 94% | [7]; at 100.0 µM 95% | [8]; at 33.0 µM 82% | [8]; at 100.0 µM 90% | [9]; at 100.0 µM 94% | [10]; at 33.0 µM 88% | [10]; [18] 89% | [10]; at 50.0 µM 92.1% | [10]; at 100.0 µM 94% | [11]; [18] 92% | [11]; at 50.0 µM 73.8% | [11]; at 100.0 µM 93% | [12]; at 33.0 µM 82% | [12]; at 100.0 µM 93% | [13]; [18] 83% | [13]; at 50.0 µM 89.5% | [14]; at 100.0 µM 90% | [15]; [18] 90% | [16]; [18] 96% | [16]; at 50.0 µM 95.5% | [16]; at 100.0 µM 94% | [1]; at 100.0 µM 91% | [2]; at 33.0 µM 82% | [2]; at 100.0 µM 96% | [3]; at 33.0 µM 82% | [3]; at 100.0 µM 96% | [4]; [18] 95% | [4]; at 50.0 µM 91% | [5]; at 11.0 µM 75% | [5]; at 33.0 µM 91% | [5]; at 100.0 µM 95%
inactive: [6]; at 1.2 µM 40% | [6]; at 3.7 µM 50% | [6]; at 11.0 µM 54% | [7]; at 1.2 µM 17% | [7]; at 3.7 µM 19% | [7]; at 11.0 µM 27% | [7]; at 33.0 µM 53% | [8]; at 1.2 µM 23% | [8]; at 3.7 µM 38% | [8]; at 11.0 µM 49% | [9]; at 1.2 µM 13% | [9]; at 3.7 µM 15% | [9]; at 11.0 µM 25% | [9]; at 33.0 µM 69% | [10]; at 1.2 µM 18% | [10]; at 3.7 µM 24% | [10]; [17] 1% | [10]; at 11.0 µM 44% | [11]; at 1.2 µM 6% | [11]; at 3.7 µM 21% | [11]; [17] -5% | [11]; at 11.0 µM 28% | [11]; at 33.0 µM 69% | [12]; at 1.2 µM 24% | [12]; at 3.7 µM 21% | [12]; at 11.0 µM 23% | [13]; [17] 4% | [14]; at 1.2 µM -5% | [14]; at 3.7 µM 39% | [14]; at 11.0 µM 41% | [14]; at 33.0 µM 55% | [15]; [17] 21% | [15]; at 50.0 µM 46.2% | [16]; at 1.2 µM -2% | [16]; at 3.7 µM -6% | [16]; [17] 12% | [16]; at 11.0 µM 5% | [16]; at 33.0 µM 68% | [1]; at 1.2 µM 13% | [1]; at 3.7 µM 15% | [1]; at 11.0 µM 26% | [1]; at 33.0 µM 67% | [2]; at 1.2 µM 27% | [2]; at 3.7 µM 27% | [2]; at 11.0 µM 36% | [3]; at 1.2 µM 28% | [3]; at 3.7 µM 29% | [3]; at 11.0 µM 43% | [4]; [17] 21% | [5]; at 1.2 µM 55% | [5]; at 3.7 µM 54%
